Where “and” joins values, the source holds several entries; their conditions need not be identical. Equal entries are not always repeated. Results filed as inconclusive are left out. More than one record can exist for a structure, and the calls need not agree. Calls of active or inactive are those of the source. Unless noted, calls follow the shape of the dose curve; as a rule, active = well fitted curve in the direction sought with a large enough effect in the repeat runs; inconclusive = weak or mixed curves; inactive = no such curve, though single readings can be large; an effect the other way counts as inactive or inconclusive.

The values that follow come from PubChem BioAssay (Tox21).

A short description of assay [1]: qHTS assay to identify small molecule agonists of the RXR signaling pathway - cell viability counter screen (AID 1159529). Also: nearly all actives have a fitted effect of over 50% in size. Also: potency is read from the fitted curve at half-maximal effect. A digest of the protocol:
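RXR-alpha-UAS-bla HEK 293T cells in medium with 2% charcoal-stripped FBS were pre-incubated 5 hr, then compound-treated 16 hr at 37 C. Viability was read by CellTiter-Glo luminescence in the same wells as the beta-lactamase assay, with tetraoctyl ammonium bromide as positive control.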

Assay [2] in a line: qHTS assay to identify small molecule antagonists of the retinoid acid receptor (RAR) signaling pathway - cell viability counter screen (AID 1159551). Also: nearly all actives have a fitted effect of over 35% in size. A digest of the protocol:
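Cytotoxicity counter screen: ATP content quantified by CellTiter-Glo luminescence in C3RL4 cells treated 6 hr at 37 C with compound and retinol (1 uM final). Cells plated at 1,000/well and cultured overnight before dosing.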
Background: qHTS replaces the single test concentration by a dilution series.

A short description of assay [3]: qHTS assay to identify small molecule antagonists of the retinoic acid receptor (RAR) signaling pathway (AID 1159552; also: nearly all actives have a fitted effect of over 50% in size; also: potency is read from the fitted curve at half-maximal effect). A digest of the protocol:
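Retinol signaling pathway inhibitors screened in C3RL4 RARE-luciferase reporter cells seeded overnight at 37 C, then compounds added with 1 uM (final) retinol as pathway substrate. After 6 hr at 37 C, luciferase luminescence read after 30 min at room temperature.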

Assay [4] in a line: qHTS assay to identify small molecule agonists of the retinoic acid receptor (RAR) signaling pathway (AID 1159553). Conditions: C3RL4 RARE luciferase reporter, agonist, 6 h; activation: at 73.3 µM (top of the series) unless noted. The method in brief:
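Luminescence was measured 30 min after luciferase reagent addition at room temperature. Before that, C3RL4 reporter cells (1,000 per well, plated overnight) were treated with compound for 6 hr at 37 C and 5% CO2.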

Assay [5] can be described thus: qHTS assay to identify small molecule antagonists of the estrogen related receptor (ERR) signaling pathway from Tox21 library - cell viability counter screen (AID 1224834). Also: nearly all actives have a fitted effect of over 30% in size. A digest of the protocol: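 CellTiter-Fluor fluorescence, read after 30 min at 37 C, measures viability of ERR cells. Cells plated at 2,000/well and incubated 6 h before pin-tool compound addition, then exposed 17.5 hours at 37 C.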

Assay [6] has as its target Luciferin 4-monooxygenase (Photinus pyralis) (UniProt P08659). As to the kind of experiment: qHTS assay to identify small molecule inhibitors of firefly luciferase (AID 1224835). Also: nearly all actives have a fitted effect of over 25% in size. A digest of the protocol: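 Quantitative HTS format; KM concentrations of both substrates. Purified P. pyralis FLuc activity quantified from luminescence images.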
Assay [7] in a line: qHTS assay to identify small molecule agonists of the constitutive androstane receptor (CAR) signaling pathway - cell viability counter screen (AID 1224836). Also: nearly all actives have a fitted effect of over 45% in size. A digest of the protocol: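 HepG2 cells stably carrying hCAR and a CYP2B6-2.2kb reporter; 15-concentration compounds plus PK11195 (final 0.75 uM), 23 hr at 37 C/5% CO2. Viability read by CellTiter-Fluor fluorescence.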
A short description of assay [8]: qHTS assay to identify small molecule antagonists of the constitutive androstane receptor (CAR) signaling pathway - cell viability counter screen (AID 1224837). Also: nearly all actives have a fitted effect of over 45% in size. A digest of the protocol: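 Cytotoxicity counter-screen: CellTiter-Fluor fluorescence after 23 h compound exposure (15-point qHTS) in double-stable HepG2-CYP2B6-hCAR cells, with 50 nM CITCO added.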
Assay [9] deals with Nuclear receptor subfamily 1 group I member 3 (Homo sapiens) (UniProt Q14994). As to the kind of experiment: qHTS assay to identify small molecule antagonists of the constitutive androstane receptor (CAR) signaling pathway (AID 1224838).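 Also: HepG2 cells stably expressing hCAR with CYP2B6 luciferase reporter stimulated by CITCO; nearly all actives have a fitted effect of over 40% in size.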 The method in brief:
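Antagonism measured as luciferase signal (ONE-Glo, 30 min, room temperature) in CAR-stimulated cells: HepG2-CYP2B6-hCAR double-stable line exposed 24 hr at 37 C to compound in a 15-point series plus 50 nM CITCO.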

For assay [10] the target is unchanged. As to the kind of experiment: qHTS assay to identify small molecule agonists of the constitutive androstane receptor (CAR) signaling pathway (AID 1224839). Also: nearly all actives have a fitted effect of over 15% in size. Also: potency is read from the fitted curve at half-maximal effect. The method in brief:
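HepG2 cells stably co-transfected with hCAR and a CYP2B6-2.2kb luciferase reporter; compounds at 15 concentrations with 0.75 uM PK11195 present. After 24 hr at 37 C, luciferase read by ONE-Glo luminescence.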

Assay [11] is described as follows: qHTS assay to identify small molecule antagonists of the estrogen related receptor signaling pathway with the pleiotropic PPARgamma coactivator (PGC) from Tox21 10K library - cell viability counter screen (AID 1224840; active = well fitted cell-killing curve with a large enough effect in the repeat runs, not every such curve was filed as active; also: nearly all actives have a fitted effect of over 40% in size). The method in brief:
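Counter-screen for cytotoxicity: after 17.5 h compound exposure at 37 C, CellTiter-Fluor reagent added to PGC/ERR cells for 30 min and fluorescence read. Cells were seeded at 2,000 per well 6 h before dosing.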

Assay [12] in a line: qHTS assay to identify small molecule antagonists of the estrogen related receptor signaling pathway with the pleiotropic PPARgamma coactivator (PGC) from Tox21 10K library (AID 1224841; call rule not given here; also: actives are mostly falling curves and most rising ones were filed inactive; nearly all actives have a fitted effect of over 50% in size; also: potency is read from the fitted curve at half-maximal effect). The method in brief: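 Luminescence (One-Glo, 30 min at room temperature) after 18 h compound treatment at 37 C of PGC/ERR reporter cells plated at 2,000 cells/well and settled 6 h beforehand.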

Assay [13] addresses Thyrotropin receptor (Homo sapiens) (UniProt P16473). As to the kind of experiment: qHTS assay to identify small molecule agonists of the thyroid stimulating hormone receptor (TSHR) signaling pathway (AID 1224843; calls by dose curve; also: nearly all actives have a fitted effect of over 45% in size). A digest of the protocol: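 Compounds are titrated over 15 concentrations, in triplicate, onto TSHR-HEK293 cells seeded at 800/well. Plates sit 30 min at room temperature before cAMP-d2 and anti-cAMP cryptate are added; signal is read after a further hour.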

Assay [14] can be described thus: qHTS assay to identify small molecule antagonists of the estrogen related receptor (ERR) signaling pathway - cell viability counter screen (AID 1224818).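 Also: viability measured after 17.5 h of compound exposure.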 A digest of the protocol:
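Cytotoxicity counter screen: fluorescence from CellTiter-Fluor, added after 17.5 h compound exposure at 37 C and read 30 min later. ERR cell line seeded at 2,000 cells/well, preincubated 6 h before dosing.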

Assay [15] in a line: qHTS assay to identify small molecule antagonists of the estrogen related receptor (ERR) signaling pathway (AID 1224819; also: nearly all actives have a fitted effect of over 50% in size). The method in brief:
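LOPAC library screened for antagonism as reduced One-Glo luminescence in ERR reporter cells (2,000/well). Compounds were added after 6 h pre-incubation and left 18 h at 37C; reading followed a 30 min room-temperature reagent step.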

Assay [16] in a line: qHTS assay to identify small molecule agonists of the estrogen related receptor (ERR) signaling pathway (AID 1224820). The method in brief: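 After 6 h plating (2,000 cells/well) and 18 h compound treatment at 37 C, ERR cells were lysed with One-Glo and luminescence read after 30 min at room temperature.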
The test system of assay [17] is estrogen-related receptor alpha (ERRalpha) with PGC-1alpha coactivator, human. The assay is described as follows: qHTS assay to identify small molecule antagonists of the estrogen related receptor signaling pathway with the pleiotropic PPARgamma coactivator (PGC) (AID 1224821; calls by dose curve). The method in brief: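 Luminescence from One-Glo luciferase reagent (30 min, room temperature) measured after 18 h compound treatment at 37 °C. Cells carry the PGC/ERR reporter and were seeded 6 h prior to dosing.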

Assay [18] is described as follows: qHTS assay to identify small molecule antagonists of the estrogen related receptor signaling pathway with the pleiotropic PPARgamma coactivator (PGC) cell viability counter screen (AID 1224822). The method in brief: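 Viability counter-screen read by fluorescence intensity after 30 min with CellTiter-Fluor at 37 C; PGC/ERR reporter cells were exposed to compounds for 17.5 h at 37 C following a 6 h preincubation.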

The nature of assay [19]: qHTS assay to identify small molecule agonists of the estrogen related receptor signaling pathway with the pleiotropic PPARgamma coactivator (PGC) (AID 1224823). The method in brief: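 Luminescence from One-Glo reagent (30 min, room temperature) was read after 18 h compound treatment at 37 C of PGC/ERR cells plated 6 h beforehand; compounds delivered in DMSO by pin tool.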

Sequence of Nuclear receptor subfamily 1 group I member 3 (Homo sapiens) (Q14994 whole entry, looked up): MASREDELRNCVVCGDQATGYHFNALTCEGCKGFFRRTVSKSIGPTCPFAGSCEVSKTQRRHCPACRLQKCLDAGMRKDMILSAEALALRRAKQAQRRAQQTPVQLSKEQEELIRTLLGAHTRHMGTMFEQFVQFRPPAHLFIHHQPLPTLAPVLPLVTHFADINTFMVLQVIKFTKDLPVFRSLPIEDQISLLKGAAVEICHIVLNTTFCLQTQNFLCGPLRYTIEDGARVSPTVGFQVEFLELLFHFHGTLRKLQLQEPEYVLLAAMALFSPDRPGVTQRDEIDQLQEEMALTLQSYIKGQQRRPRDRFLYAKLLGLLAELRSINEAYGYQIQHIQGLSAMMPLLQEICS
Sequence of Luciferin 4-monooxygenase (Photinus pyralis) (P08659 whole entry, looked up): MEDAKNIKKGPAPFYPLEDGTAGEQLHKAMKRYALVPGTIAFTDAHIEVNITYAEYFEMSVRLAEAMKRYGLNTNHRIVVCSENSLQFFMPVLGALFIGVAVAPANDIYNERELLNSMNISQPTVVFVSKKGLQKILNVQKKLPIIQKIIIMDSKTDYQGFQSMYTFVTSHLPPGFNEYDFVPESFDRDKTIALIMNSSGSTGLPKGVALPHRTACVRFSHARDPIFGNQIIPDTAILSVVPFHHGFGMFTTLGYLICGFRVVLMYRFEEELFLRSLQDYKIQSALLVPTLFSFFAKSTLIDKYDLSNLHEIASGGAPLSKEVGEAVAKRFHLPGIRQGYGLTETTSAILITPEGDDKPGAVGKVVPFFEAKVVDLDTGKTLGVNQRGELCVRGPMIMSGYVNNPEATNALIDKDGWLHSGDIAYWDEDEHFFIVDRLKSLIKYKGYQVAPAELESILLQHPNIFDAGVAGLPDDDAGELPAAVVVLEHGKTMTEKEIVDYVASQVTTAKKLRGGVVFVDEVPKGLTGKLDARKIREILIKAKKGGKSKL
Sequence of Thyrotropin receptor (Homo sapiens) (P16473 whole entry, looked up): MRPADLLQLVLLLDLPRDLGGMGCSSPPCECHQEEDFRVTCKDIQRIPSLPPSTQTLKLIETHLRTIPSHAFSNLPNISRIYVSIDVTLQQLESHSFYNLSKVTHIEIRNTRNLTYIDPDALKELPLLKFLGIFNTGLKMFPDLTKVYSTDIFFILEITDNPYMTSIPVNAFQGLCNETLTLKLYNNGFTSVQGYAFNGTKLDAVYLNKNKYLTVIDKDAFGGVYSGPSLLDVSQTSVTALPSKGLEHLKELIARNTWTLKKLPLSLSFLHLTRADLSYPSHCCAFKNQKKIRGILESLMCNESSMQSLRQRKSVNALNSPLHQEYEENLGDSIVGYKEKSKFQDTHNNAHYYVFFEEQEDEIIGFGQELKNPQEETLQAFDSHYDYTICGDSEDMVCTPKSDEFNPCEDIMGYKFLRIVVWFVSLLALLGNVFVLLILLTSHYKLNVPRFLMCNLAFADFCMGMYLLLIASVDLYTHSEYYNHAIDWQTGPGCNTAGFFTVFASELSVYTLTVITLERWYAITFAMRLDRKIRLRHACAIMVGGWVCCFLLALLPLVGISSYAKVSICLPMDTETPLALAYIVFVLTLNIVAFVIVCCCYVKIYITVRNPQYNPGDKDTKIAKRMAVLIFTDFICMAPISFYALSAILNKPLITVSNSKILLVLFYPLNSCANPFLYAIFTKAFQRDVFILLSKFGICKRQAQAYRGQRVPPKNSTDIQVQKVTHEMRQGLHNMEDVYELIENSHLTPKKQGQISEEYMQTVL

Turning to `CCOP(=O)(OCC)OCC`, the Potency entry in assay [1], in assay [2], in assay [3], in [4], in assay [5] and in [6] was “inactive” in each case. The Potency result in assay [7], in [8], in [9], in assay [10], in assay [11] and in [12] was “inactive” each time. For the same compound, the Potency result in assay [13] was “inactive”.
Turning to `C[C@]12CC[C@H]3[C@@H](CCC4=CC(=O)CC[C@@H]43)[C@@H]1CC[C@@H]2O`, the Potency result in assay [1], in assay [2], in [4], in [5], in assay [6] and in [7] was “inactive” in each case. The Potency result in assay [8], in [9], in assay [10] and in assay [11] was “inactive” throughout. Further, the Potency in assay [3] is 48.1 µM (active).
Take `c1ccc2c(c1)Nc1ccccc1S2`: the Potency entry in assay [1], in [2], in [3], in assay [4], in assay [15] and in [17] was “inactive” throughout. The Potency result in assay [18], in assay [7], in assay [8], in assay [9], in assay [11] and in assay [12] was “inactive” throughout. Also, the compound was called inactive in assay [14], in assay [16] and in assay [19]. In addition, the Potency in assay [10] is 30.6 µM (active).
`Cc1ccc(N=CN(C)C=Nc2ccc(C)cc2C)c(C)c1`: the Potency in [1] is 43.8 µM (active) and 43.6 µM (active) and inactive. Also, the Potency result in assay [2], in assay [3], in [4], in [5], in assay [6] and in assay [7] was “inactive” in each case. Moreover, the Potency entry in [8], in assay [9], in [10] and in assay [11] was “inactive” in each case.
Regarding `CCCCSP(=O)(SCCCC)SCCCC`, the Potency result in [1], in assay [2], in [3], in [4], in assay [5] and in assay [6] was “inactive” throughout. The Potency entry in assay [7], in assay [8], in [9] and in assay [11] was “inactive” throughout. The Potency in [10] was 23.8 µM (active) and 8.63 µM (active).
Regarding `O=P(OCCCl)(OCCCl)OCCCl`, the Potency entry in assay [1], in assay [2], in assay [3], in assay [4], in assay [5] and in assay [6] was “inactive” throughout. Besides, the Potency entry in [7], in assay [8], in assay [9], in assay [10] and in [11] was “inactive” each time. The Potency in [12] is 4.81 µM (active) and inactive.
As for `CS(=O)(=O)NC(=O)c1cc(Oc2ccc(C(F)(F)F)cc2Cl)ccc1[N+](=O)[O-]`, the Potency result in assay [1], in assay [2], in assay [3], in assay [4], in [5] and in [6] was “inactive” throughout. The Potency entry in assay [7], in assay [8], in [9], in [11] and in [13] was “inactive” each time.
As to `O=C1Nc2ccc(Cl)cc2C(c2ccccc2)=NC1O` (stereo not drawn), the Potency entry in [1], in [2], in [3], in [4], in assay [5] and in assay [6] was “inactive” throughout. For the same compound, the Potency entry in assay [7], in [8], in [9], in [10], in assay [11] and in [12] was “inactive” throughout.
Turning to `COC(=O)Nc1nc2ccccc2[nH]1`, the Potency result in assay [1], in assay [2], in [3], in [4], in assay [5] and in assay [6] was “inactive” throughout. The Potency result in assay [7], in assay [8], in assay [9], in assay [11] and in [13] was “inactive” in each case.
